# Measurements from PubChem BioAssay AID2315 (National Center for Advancing Translational Sciences (NCATS), 2010).
# Hit rate of the full screen: of about 290,000 compounds, about 27,000 (9.3%) were called active. What follows is part of a selection rich in actives, with near analogues and random picks from the rest. A number with no mark means an inactive call. No stated cut-off is given here; in the data, active means inhibition mostly above about 28% (no sharp cut-off); inactive means mostly below about 43%.
# Assay: A qHTS for Small Molecule Inhibitors of Shiga Toxin; further: 0% is about no effect
# Conditions: Vero cells, Shiga toxin protein synthesis inhibition reporter; at 38.7 µM, active compounds read high
row,Compound,inhibition
1,O=[N+]([O-])c1ccc2nc(-c3ccccn3)[nH]c2c1,102% (active)
2,Cc1ccccc1C(=O)NC(=S)NC1CC1,24.6%
3,Cc1ccc(S(=O)(=O)NCCCn2ccnc2)cc1C(=O)NC(C)C,-5.57%
4,CCOc1ccc2c(c1)C(c1ccc(C)cc1)=NNC(c1ccc(C)cc1)=N2,85.1% (active)
5,COc1cc(CN2CCCN(C)CC2)c([N+](=O)[O-])cc1OC,-4.36%
6,Cc1ccc2c(c1)c1ncn(Cc3ccc(F)cc3)c(=O)c1n2C,-13.4%
7,CCOc1ccc(Nc2nc(Cl)nc(N3CCN(c4ccc(OC)cc4)CC3)n2)cc1,-1.73%
8,CCn1c(COc2ccccc2)nnc1SCC(=O)Nc1ccc2c(c1)OCCO2,4.75%
9,Cc1ccc(C(=O)NC2CC(C)(C)NC(C)(C)C2)c(C)c1,-6.82%
10,CC(CN1CCC(n2nccc2NC(=O)C2CCCC2)CC1)c1ccccc1 (stereo not drawn),-13%
11,O=C(NCCc1ccc(Cl)cc1Cl)c1cc([N+](=O)[O-])c[nH]c1=O,-2.76%
12,O=C(O)c1ccc(/C=N/Nc2nc(N3CCCCC3)nc(N3CCCCC3)n2)cc1,-6.74%
13,O=C(NNC(=S)NC1CC2CCC1C2)c1ccc(Cl)cc1 (stereo not drawn),12.4%
14,COc1ccc(C(=O)COC(=O)Cn2cnc3c2c(=O)n(C)c(=O)n3C)c(OC)c1,-5.14%
15,CC(NC(=O)c1cc2cc(Cl)ccc2oc1=N)c1ccccc1 (stereo not drawn),23.9%
16,O=C(CN1CCN(c2ccc(F)cc2)CC1)Nc1ccccc1,-6.95%
17,Cc1[nH]n(-c2ccccc2)c(=O)c1/C=N/NC(=O)c1ccoc1C,125% (active)
18,COc1ccc(CN2CCCC(C(=O)c3ccc(Cl)cc3)C2)cc1Cn1cncn1 (stereo not drawn),-2.03%
19,Cc1ccc2c(c1)N(CC(=O)NCCCN1CCCCC1)C(=O)c1cccnc1O2,2.73%
20,O=C(NC(Cc1c[nH]c2ccccc12)C(=O)N/N=C/c1ccc(Br)cc1)c1cccs1 (stereo not drawn),-8.84%
21,CC1CCN(Cc2nc(-c3ccc(Cl)cc3)no2)CC1,34.4%
22,Cc1nn(-c2ccccc2)c(Cl)c1C(=O)Nc1ccccc1,108% (active)
23,CCOC(=O)c1sc(=NC(=O)c2ccc(Br)cc2)n(C)c1C,-5.35%
24,O=C(NC1CC1)c1cccc(Br)c1,23.6%
25,Cc1ccc2cc(/C=N/NC(=O)[C@@H]3CCCN3)c(Cl)nc2c1,54.3% (active)
26,CCCOc1ccc(NC(=O)C2CCCNC2=O)cc1 (stereo not drawn),25.7%
27,CCOC(=O)C(CC)/C(C)=N\NC(=O)c1cccc(C)c1 (stereo not drawn),66.3% (active)
28,COc1ccc(COC(=O)c2n[nH]c3ccccc23)cc1F,52.9% (active)
